Source: PubChem
A selection: hits, their analogues and other compounds. The true share with any hit is near 21%.
TDP1 cell noCPT – qHTS for Inhibitors of human tyrosyl-DNA phosphodiesterase 1 (TDP1): qHTS in cells in absence of CPT; Potency, µM (doses to about 46.2 µM), inactives show top-dose activity change, negative = growth inhibition, actives largely listed as inhibitors; DT40 Tdp1-/- hTDP1 cells, no CPT, ATP luminescence, 48 h; 15% of 420,000 active; also: potency is read from the fitted curve at half-maximal effect; % is scaled to controls: 0 for no effect and ±100 for the full control effect; nearly all actives have a fitted effect of over 55% in size
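Luminescent ATP content (CellTiter-Glo) served as the growth readout. Knockout chicken DT40 cells expressing human TDP1 were exposed to compounds without camptothecin for a minimum 48 hr at 37 °C.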
DT40 TDP1 CPT – qHTS for Inhibitors of human tyrosyl-DNA phosphodiesterase 1 (TDP1): qHTS in cells in presence of CPT; chicken DT40 Tdp1-/-;hTDP1 cells + 20 nM CPT, ATP luminescence, 48 h; Potency, µM (doses to about 46.2 µM), for inactives: at the highest dose activity change, negative = growth inhibition, usual class: inhibitors; 12% of 420,000 active; AID 686979, 2013; also: potency is read from the fitted curve at half-maximal effect; % is scaled to controls: 0 for no effect and ±100 for the full control effect; nearly all actives have a fitted effect of over 55% in size
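Chicken DT40 Tdp1-/- cells stably complemented with human TDP1 were seeded at 400 cells/well in medium containing 20 nM camptothecin, exposed to pin-transferred compounds, and grown at 37 °C for at least 48 hr. Viability was read as ATP luminescence.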
IL-1B inflam inh – qHTS for Inhibitors of Inflammasome Signaling: IL-1-beta AlphaLISA Primary Screen | THP-1 LPS/ATP IL-1B secretion, AlphaLISA, 16 h; stronger effect = lower value | 4.7% of 360,000 active | activity change, % at 57.5 µM; in the data active = activity change below about -50%; inconclusive = mostly about -30% to -49%; also: % is scaled to controls: 0 for no effect and ±100 for the full control effect
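THP-1 cells pretreated 1 hr with compounds (up to 57.5 uM final), then stimulated with LPS (250 ng/mL final) plus ATP (1.25 mM final); secreted IL-1B measured by AlphaLISA after 16 hr, decreased signal indicating inhibition.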
ClpP mod – qHTS Assay for Activators of ClpP. purified B. subtilis ClpP, FRET peptide cleavage, 20 min. Potency, µM (highest dose often 57.5 µM), without a hit: at the top dose activity change, negative = active. 1.9% of 340,000 active. AID 651965, 2013; active = well fitted falling curve with a large enough effect; inconclusive = small, poorly fitted or top-dose-only effect; inactive = no such curve, though single readings can be large or run the other way; also: potency is read from the fitted curve at half-maximal effect; the source files actives as falling curves though it sought activators and does not explain the sign; nearly all actives have a fitted effect of over 65% in size
Target sequence (P80244 whole entry, looked up): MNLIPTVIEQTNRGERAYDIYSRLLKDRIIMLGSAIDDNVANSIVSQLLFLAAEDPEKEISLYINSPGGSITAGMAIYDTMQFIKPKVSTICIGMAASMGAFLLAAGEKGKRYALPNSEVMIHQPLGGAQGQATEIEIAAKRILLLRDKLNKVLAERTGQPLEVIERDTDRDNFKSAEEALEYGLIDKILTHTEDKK
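Purified B. subtilis ClpP, 10 microg/mL final in Tris/HCl pH8 with KCl, BSA, glycerol and Tween-20, cleaved an Abz/nitrotyrosine-quenched decapeptide. Fluorescence (ex 320, em 430) was read at 0 and 20 min at room temperature. Delta was normalized to 5.8 microM ADEP and DMSO/no-enzyme controls.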
D3 ag – qHTS of D3 Dopamine Receptor Agonist: qHTS; AID 652048, 2013; 0.58% of 410,000 active; D(3) dopamine receptor (Homo sapiens), P35462; D3R DiscoveRx beta-arrestin cells, luminescence, 90 min; max activation, %; in the data active = max activation above about 30%; also: 0% is about no effect
Target sequence (P35462 whole entry, looked up): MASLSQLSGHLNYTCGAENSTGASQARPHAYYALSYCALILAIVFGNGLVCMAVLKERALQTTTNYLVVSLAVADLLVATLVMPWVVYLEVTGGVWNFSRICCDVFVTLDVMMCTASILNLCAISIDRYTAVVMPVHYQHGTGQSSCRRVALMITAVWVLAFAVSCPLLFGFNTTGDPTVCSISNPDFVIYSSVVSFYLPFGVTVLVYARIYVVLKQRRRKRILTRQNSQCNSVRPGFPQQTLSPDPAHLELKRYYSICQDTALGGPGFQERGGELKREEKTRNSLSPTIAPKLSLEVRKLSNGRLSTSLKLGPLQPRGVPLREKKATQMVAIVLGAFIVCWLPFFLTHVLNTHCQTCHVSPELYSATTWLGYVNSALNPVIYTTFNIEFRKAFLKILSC
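Agonist-mode cell screen: cells plated at 1500/well and incubated overnight at 37 °C, then exposed to library compounds for 90 min at 37 °C. Detection reagent was added for 30–60 min at room temperature, and luminescence was read.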
DRD3 antagonist – qHTS of D3 Dopamine Receptor Antagonist: qHTS. D(3) dopamine receptor (Homo sapiens), P35462. D3R cells, DiscoveRx beta-arrestin luminescence, antagonist mode; stronger effect = lower value. max response, negative = inhibition, %. 2.5% of 360,000 active; in the data active = max response below about -50%; inconclusive = no clear call, values can overlap the other calls; also: % is scaled to controls: 0 for no effect and ±100 for the full control effect
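Cells plated overnight at 1500 cells/well, then exposed to library compounds with dopamine controls for 90 minutes at 37 degrees C. DiscoveRx reagent added for 30–60 minutes at room temperature; luminescence read, quantitative HTS format.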
An asterisk follows results filed as active; ? = inconclusive; · = not tested or not shown. Unless noted, calls follow the shape of the dose curve; as a rule, active = well fitted inhibition curve with a large enough effect; inconclusive = small, poorly fitted or top-dose-only effect; inactive = flat fitted curve, though single readings scatter.

SMILES	TDP1 cell noCPT	DT40 TDP1 CPT	IL-1B inflam inh	ClpP mod	D3 ag	DRD3 antagonist
Cc1ccccc1NC(=O)CN1CCC(n2nnc3ccccc32)CC1	-29%	-13%	-28	-5%	0	?
COc1ccc(CC(=O)OCC(=O)Nc2ccc(N3CCOCC3)cc2)cc1	-15%	-5%	9	1%	-13	6
Clc1cccc(-c2cc3nc4c(c(NCc5ccco5)n3n2)CCCC4)c1	11µM*	21µM*	-96*	?	19	17
CC/C(=N\NC(=S)Nc1cccc(C)c1)c1ccccc1	5.2µM*	13µM*	-4	·	-26	?
Nc1ccc(/C=C/c2nccc3ccccc23)cc1	?	?	·	1%	·	·
CC(=O)c1cccc(NC(=O)c2ccc3c(c2)CCN3S(=O)(=O)c2ccccc2)c1	21µM*	15µM*	7	-2%	0	-1
COc1cc2nc(SCC(=O)Nc3ccccc3C)n3nc(CCn4c(C)nc5ccccc54)nc3c2cc1OC	3.3µM*	2.9µM*	·	-3%	-12	·
CC(NC(=O)C(=O)NCCc1c[nH]c2ccccc12)c1ccccc1 (configuration not stated)	-5%	?	-1	0%	-1	12
O=C(N/N=C/c1ccc(Br)s1)c1ccc([N+](=O)[O-])cc1	2.6µM*	?	-4	-2%	-5	-5
Cc1c(C)c(C)c(/C=C/c2ccnc3ccccc23)c(C)c1C	11µM*	11µM*	·	-7%	·	·
Cc1ccc2c(c1)N(C(=O)CCC(=O)Nc1ccccc1Cl)CC(C)O2 (configuration not stated)	?	?	-26	1%	-9	-12
O=C(NCCCCc1ccccc1)Nc1ccc(F)cc1	11%	-4%	5	1%	-1	-2
C=CC[C@@H](CC(=O)OC(C)(C)C)C(=O)OC[C@@H]1CCCN1C(=O)[C@H](CC=C)CC(=O)NCCO	-5%	-3%	-2	1%	3	-6
COc1cc2oc3ccccc3c2cc1N(CC(=O)N(C)C)S(=O)(=O)c1ccc(C)cc1	-5%	-8%	9	1%	-1	27
Cc1nc(COc2ccccc2Cl)sc1-c1ccnc(N)n1	?	?	-62*	-2%	7	5
O=C(N/N=C/c1ccc(OC2CSC2)cc1)c1ccc(CN2CCOCC2)cc1	?	-11%	0	·	-16	-7
CCOCCCNC(=O)/C(C#N)=C/c1ccc([N+](=O)[O-])o1	1.8µM*	1.3µM*	-111*	·	-5	-27
CSc1ccc(NC(=O)Nc2ccccc2C(N)=O)cc1	?	13µM*	0	-23%	2	-3
O=C(CSc1ccc2ccccc2c1)N1CCN(c2ccc(O)cc2)CC1	12µM*	13µM*	25	-1%	3	-1
CN(CC(=O)Nc1c(Cl)cccc1Cl)C(=O)c1ccccc1-c1nc2ccccc2s1	?	-1%	-53*	-3%	7	19
Cc1csc(NC(=O)C(Cc2ccccc2)n2cccc2)n1 (configuration not stated)	?	29µM*	-18	-1%	1	-16
COc1ccc(-c2csc(NC(C)c3nc4cc(Cl)c(N5CCCCC5)cc4n3CCCO)n2)cc1 (configuration not stated)	?	26µM*	?	-2%	-22	2
Cc1ccc(-c2cc(C(=O)O)c3sc(N4CCCCC4)nc3n2)cc1	-11%	-10%	8	?	-9	0
O=C(NC1CCCCC1)c1ccc(CSc2nc3cccnc3n2Cc2cccc(F)c2)cc1	5.2µM*	10µM*	·	5%	-13	·
COc1cc(OC)cc(N(C(=O)CNC(=O)c2cccs2)C(C(=O)NCC2CCCO2)c2ccccc2)c1 (configuration not stated)	?	-8%	-8	1%	24	28
SMILES	TDP1 cell noCPT	DT40 TDP1 CPT	IL-1B inflam inh	ClpP mod	D3 ag	DRD3 antagonist
S=C(Nc1ccccc1)N1CCN(C/C=C/c2ccccc2)CC1	?	-26%	11	·	-20	0
Cc1ccc(S(=O)(=O)N2CCC(=O)N(CCOCc3ccc(C(F)(F)F)cc3)CC2)cc1	8.2µM*	4.6µM*	?	0%	10	0
CC1CCN(S(=O)(=O)c2ccc(NC(=O)C3CSC4(C)CCC(=O)N34)cc2)CC1 (configuration not stated)	10µM*	?	-6	28µM*	3	2
CC(=O)c1c(O)c2ccccc2n(C)c1=O	-9%	4%	29	1%	-1	-7
O=C(c1cc(Cl)cc(Cl)c1)N1CCC(=O)N([C@H](COCc2ccccc2)Cc2ccccc2)CC1	?	?	?	1%	29	8
O=S(=O)(c1ccc2ccccc2c1)N1CCC(c2nc(-c3ccncc3)no2)CC1	9.2µM*	16µM*	-18	-1%	-12	-12
O=C(OCc1ccc(Br)cc1)c1cccnc1	-6%	?	-9	-7%	4	-13
CCC(C)N(C(=O)Cn1nnc(-c2ccc(F)cc2)n1)C1CCS(=O)(=O)C1 (configuration not stated)	11%	-13%	-1	-2%	-5	4
COc1cc(C=C2C(=O)C=CC2=O)ccc1O	0.26µM*	0.16µM*	-113*	1%	-19	-136*
O=C(O)CC1SC(=O)N(CC(=O)c2ccccc2)C1=O (configuration not stated)	0%	4%	5	2%	-5	-11
C/C=C\C(=O)Nc1cccc(C2=NOC3(C2)C[C@@H](C(N)=O)N(C(=O)c2ccccc2)C3)c1 (some centres not stated)	-11%	-30%	-22	-1%	-21	-7
O=C(CSc1ccc2ccccc2c1)Nn1cnnc1	1%	-17%	12	-1%	4	-8
Cc1noc(C)c1C(=O)N1CCC[C@@]2(CCN(c3ccccc3)C2)C1	?	7%	·	·	·	·
Cc1cc2oc(C(=O)NCC(c3ccco3)N3CCCC3)c(C)c2cc1C (configuration not stated)	21µM*	?	-3	-1%	2	10
Cc1cccc(NC(=O)c2ccc(-c3ccccc3[N+](=O)[O-])o2)c1	?	0%	-16	·	-4	-6
COc1ccc(-c2nc3c4ccccc4ccn3c2CN2CCOCC2)cc1OC	?	15µM*	?	4%	5	-2
CCN(CC)S(=O)(=O)c1ccc2oc(C(=O)NCC3COc4ccccc4O3)c(C)c2c1 (configuration not stated)	23µM*	?	-9	-12%	6	17
Cn1ncc2c(N3CCN(c4cccc(Cl)c4)CC3)ncnc21	5.8µM*	?	·	-1%	-4	·
COc1cccc(-n2c(SCC(=O)Nc3cc(C)on3)nc3ccccc3c2=O)c1	?	?	-6	-1%	8	4
